Data as given in the supplement of paper PMC10849652.
Of roughly 8,800 targets only a part is listed; those with a hit were picked by preference. About 0.5% of all pairs of compound and target were hits. Unmarked numbers belong to inactive results.

Compound: CNC(=O)C1=CC=CC=C1NC2=NC(=NC=C2Cl)NC3=C(C=C(C=C3)N4CCOCC4)OC
Experiment: log2 fold change, soluble protein after heating vs DMSO (PISA); higher = thermal stabilisation; K562 lysate, 10 uM; active = over 0.2 and 3.5 SD of the protein, either way, in both replicates (recomputed)
Outline: (§1)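 Following dounce homogenisation of K562 pellets in PBS pH 7.4 with 1 mM MgCl2, crude extract at 1 mg/mL protein was incubated for 30 min with 10 μM compound. Aliquots were then heated for 3 min over 48°C-58°C and pooled, NP-40 was added to 0.5% at 4°C, and soluble protein was recovered as the supernatant at 21,000xg for 90 min. Channel-sum-equalised TMTpro 16plex LC-MS/MS quantified this protein. Each value, from duplicates, is a log-two fold change in thermal stability relative to solvent controls.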

Chain of UniProt Q9UI10 (Q9UI10 whole entry, looked up): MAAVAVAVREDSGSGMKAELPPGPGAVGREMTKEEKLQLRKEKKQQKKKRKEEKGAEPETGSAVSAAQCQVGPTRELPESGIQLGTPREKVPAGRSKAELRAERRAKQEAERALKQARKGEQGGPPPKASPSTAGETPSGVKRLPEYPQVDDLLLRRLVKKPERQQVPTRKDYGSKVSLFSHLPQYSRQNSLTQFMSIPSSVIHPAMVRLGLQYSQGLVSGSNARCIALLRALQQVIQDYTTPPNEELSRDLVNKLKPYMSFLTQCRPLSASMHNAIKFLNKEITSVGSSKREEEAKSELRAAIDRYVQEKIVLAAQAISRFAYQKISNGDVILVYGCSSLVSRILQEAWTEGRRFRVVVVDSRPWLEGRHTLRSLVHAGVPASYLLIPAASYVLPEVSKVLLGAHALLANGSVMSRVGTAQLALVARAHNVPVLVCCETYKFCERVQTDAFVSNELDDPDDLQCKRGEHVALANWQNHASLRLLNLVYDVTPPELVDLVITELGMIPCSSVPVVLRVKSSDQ
Chain of UniProt O94905 (O94905 whole entry, looked up): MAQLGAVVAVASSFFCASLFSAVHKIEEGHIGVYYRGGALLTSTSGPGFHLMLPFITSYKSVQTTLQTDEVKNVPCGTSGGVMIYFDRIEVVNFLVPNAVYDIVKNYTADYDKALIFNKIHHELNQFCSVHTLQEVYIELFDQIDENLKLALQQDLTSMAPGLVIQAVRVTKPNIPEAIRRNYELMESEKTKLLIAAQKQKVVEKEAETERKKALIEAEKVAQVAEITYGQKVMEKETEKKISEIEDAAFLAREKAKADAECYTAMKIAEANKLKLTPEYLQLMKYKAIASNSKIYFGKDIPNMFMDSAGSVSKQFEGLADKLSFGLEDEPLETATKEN
Chain of UniProt O14772 (O14772 whole entry, looked up): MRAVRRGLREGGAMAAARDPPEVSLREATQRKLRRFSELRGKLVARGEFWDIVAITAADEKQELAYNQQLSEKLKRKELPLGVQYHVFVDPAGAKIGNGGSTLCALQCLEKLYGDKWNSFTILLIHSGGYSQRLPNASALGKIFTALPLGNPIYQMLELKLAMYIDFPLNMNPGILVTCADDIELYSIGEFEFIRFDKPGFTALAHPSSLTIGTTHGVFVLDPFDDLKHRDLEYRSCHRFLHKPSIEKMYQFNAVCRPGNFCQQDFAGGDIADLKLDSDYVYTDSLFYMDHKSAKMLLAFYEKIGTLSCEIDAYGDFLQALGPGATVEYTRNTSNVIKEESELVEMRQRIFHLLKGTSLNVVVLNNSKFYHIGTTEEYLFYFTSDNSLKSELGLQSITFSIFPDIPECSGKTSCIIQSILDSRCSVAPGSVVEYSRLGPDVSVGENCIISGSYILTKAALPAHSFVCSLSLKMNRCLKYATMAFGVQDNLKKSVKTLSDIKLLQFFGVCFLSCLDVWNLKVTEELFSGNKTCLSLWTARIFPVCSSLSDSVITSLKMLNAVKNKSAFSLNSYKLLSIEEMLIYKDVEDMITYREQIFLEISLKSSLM
Chain of UniProt O43427 (O43427 whole entry, looked up): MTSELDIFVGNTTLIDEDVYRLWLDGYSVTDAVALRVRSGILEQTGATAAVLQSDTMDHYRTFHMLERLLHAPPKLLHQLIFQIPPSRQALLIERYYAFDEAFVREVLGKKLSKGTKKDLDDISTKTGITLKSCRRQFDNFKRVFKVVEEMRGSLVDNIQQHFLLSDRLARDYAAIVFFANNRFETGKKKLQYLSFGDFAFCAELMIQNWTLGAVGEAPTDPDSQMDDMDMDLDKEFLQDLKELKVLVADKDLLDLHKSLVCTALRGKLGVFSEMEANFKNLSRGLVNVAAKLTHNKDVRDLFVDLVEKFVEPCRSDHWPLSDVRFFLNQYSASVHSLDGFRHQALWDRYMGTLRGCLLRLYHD
Chain of UniProt P02792 (P02792 whole entry, looked up): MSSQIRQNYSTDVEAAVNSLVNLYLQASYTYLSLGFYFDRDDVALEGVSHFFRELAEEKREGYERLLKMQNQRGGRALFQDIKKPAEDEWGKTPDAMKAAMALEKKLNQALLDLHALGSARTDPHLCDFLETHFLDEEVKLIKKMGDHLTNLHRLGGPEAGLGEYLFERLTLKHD
Chain of UniProt Q92889 (Q92889 whole entry, looked up): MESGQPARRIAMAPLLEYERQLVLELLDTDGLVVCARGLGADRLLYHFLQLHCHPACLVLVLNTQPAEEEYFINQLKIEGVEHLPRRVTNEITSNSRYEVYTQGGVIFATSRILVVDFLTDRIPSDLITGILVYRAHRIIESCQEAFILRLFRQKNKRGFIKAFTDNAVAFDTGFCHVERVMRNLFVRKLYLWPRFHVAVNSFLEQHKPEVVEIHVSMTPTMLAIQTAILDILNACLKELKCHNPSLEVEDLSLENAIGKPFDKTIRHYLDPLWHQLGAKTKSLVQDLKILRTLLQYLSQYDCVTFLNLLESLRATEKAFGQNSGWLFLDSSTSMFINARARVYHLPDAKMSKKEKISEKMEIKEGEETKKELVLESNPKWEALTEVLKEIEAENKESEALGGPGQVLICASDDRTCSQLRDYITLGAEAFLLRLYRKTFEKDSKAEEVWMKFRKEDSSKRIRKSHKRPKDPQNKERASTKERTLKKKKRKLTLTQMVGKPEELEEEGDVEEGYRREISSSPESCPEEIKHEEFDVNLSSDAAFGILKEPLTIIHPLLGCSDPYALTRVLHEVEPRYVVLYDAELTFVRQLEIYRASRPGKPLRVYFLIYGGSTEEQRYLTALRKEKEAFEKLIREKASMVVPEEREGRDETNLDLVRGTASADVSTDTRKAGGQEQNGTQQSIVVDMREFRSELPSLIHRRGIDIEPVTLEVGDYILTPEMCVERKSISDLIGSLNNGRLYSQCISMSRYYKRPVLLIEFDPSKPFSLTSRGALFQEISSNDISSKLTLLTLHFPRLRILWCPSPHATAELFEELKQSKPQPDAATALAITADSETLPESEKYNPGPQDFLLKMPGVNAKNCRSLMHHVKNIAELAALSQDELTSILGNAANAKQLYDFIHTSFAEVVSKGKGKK
Chain of UniProt Q9UJY4 (Q9UJY4 whole entry, looked up): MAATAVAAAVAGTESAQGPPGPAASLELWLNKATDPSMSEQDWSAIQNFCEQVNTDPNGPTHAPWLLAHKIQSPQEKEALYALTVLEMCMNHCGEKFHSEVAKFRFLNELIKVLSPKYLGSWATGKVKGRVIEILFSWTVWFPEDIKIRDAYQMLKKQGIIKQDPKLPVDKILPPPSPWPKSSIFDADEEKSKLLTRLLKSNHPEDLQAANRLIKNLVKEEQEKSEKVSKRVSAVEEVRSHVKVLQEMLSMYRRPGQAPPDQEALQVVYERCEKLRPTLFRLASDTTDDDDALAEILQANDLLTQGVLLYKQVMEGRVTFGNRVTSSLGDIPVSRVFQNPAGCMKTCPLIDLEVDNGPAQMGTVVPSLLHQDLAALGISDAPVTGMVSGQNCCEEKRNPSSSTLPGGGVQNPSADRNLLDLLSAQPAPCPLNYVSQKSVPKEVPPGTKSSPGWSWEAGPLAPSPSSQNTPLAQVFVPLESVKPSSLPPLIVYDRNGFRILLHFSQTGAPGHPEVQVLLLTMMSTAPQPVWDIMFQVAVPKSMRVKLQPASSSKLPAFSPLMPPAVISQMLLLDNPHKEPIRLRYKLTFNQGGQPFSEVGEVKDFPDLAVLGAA
Chain of UniProt O75616 (O75616 whole entry, looked up): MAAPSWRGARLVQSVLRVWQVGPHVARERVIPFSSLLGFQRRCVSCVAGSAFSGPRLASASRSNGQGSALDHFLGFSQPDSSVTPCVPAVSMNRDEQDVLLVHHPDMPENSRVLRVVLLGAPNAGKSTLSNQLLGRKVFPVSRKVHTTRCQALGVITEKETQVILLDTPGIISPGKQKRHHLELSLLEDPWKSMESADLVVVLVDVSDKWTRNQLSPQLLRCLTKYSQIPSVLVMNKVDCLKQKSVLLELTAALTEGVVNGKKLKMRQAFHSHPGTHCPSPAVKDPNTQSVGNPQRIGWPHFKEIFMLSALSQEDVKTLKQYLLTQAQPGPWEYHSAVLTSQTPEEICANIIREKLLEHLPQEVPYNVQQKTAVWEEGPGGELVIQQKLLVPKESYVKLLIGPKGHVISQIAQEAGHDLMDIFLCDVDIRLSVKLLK
Chain of UniProt O15117 (O15117 whole entry, looked up): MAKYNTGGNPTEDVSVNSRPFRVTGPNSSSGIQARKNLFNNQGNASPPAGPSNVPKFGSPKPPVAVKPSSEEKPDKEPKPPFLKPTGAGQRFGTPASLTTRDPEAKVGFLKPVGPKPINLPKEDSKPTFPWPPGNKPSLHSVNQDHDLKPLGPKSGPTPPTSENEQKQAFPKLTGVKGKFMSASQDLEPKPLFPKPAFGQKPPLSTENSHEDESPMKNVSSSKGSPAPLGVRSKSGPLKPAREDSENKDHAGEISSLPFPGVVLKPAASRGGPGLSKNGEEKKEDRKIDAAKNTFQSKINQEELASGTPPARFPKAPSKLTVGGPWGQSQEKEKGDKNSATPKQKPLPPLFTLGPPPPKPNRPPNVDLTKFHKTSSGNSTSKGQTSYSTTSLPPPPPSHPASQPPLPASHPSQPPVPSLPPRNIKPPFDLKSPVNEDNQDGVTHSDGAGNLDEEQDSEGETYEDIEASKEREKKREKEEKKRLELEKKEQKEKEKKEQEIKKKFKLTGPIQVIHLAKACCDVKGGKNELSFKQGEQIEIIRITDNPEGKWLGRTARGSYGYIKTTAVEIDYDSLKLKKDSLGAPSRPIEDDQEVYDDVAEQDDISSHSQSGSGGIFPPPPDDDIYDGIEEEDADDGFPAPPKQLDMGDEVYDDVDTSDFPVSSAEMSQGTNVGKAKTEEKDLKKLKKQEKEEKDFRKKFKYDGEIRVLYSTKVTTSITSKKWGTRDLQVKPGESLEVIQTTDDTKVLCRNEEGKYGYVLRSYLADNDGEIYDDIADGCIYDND

Target	log2 fold change
FTL (UniProt P02792)	-0.04
EPHX2 (UniProt P34913)	-0.023
FLAD1 (UniProt Q8NFF5)	0.039
ELF2 (UniProt Q15723)	0.024
EPB41, A0A2R8Y6D0	0.114
EIF3I (UniProt Q13347)	0.01
ERCC4 (UniProt Q92889)	0.058
EIF2B4 isoform 2 (UniProt Q9UI10)	0.013
EP400 isoform 5 (UniProt Q96L91)	0.037
GCN1 (UniProt Q92616)	0.001
FBXO22 (UniProt Q8NEZ5)	-0.074
GIGYF2 (UniProt Q6Y7W6)	0.052
GAMT (UniProt Q14353)	0.055
ERLIN2 (UniProt O94905)	0.005
EIF2B3 (UniProt Q9NR50)	-0.009
GALK1 isoform 2 (UniProt P51570)	-0.005
ERAL1 (UniProt O75616)	-0.03
EFCAB14 (UniProt O75071)	0.01
FPGT (UniProt O14772)	-0.011

Target	log2 fold change
FXR2 (UniProt P51116)	-0.083
FAU (UniProt E9PR30)	-0.087
FIBP (UniProt O43427)	0.05
EIF2B5 (UniProt Q13144)	0.04
ECI2 (UniProt O75521)	-0.054
EED, A0A5F9ZI63	0.039
DST (UniProt Q03001)	-0.003
FYB1 isoform 3 (UniProt O15117)	0.013
EXTL2 (UniProt Q9UBQ6)	0.009
EXOC4 (UniProt Q96A65)	-0.053
GGT7 (UniProt Q9UJ14)	0.008
DYNC1I2 isoform 5 (UniProt Q13409)	-0.021
FIG4 (UniProt Q92562)	-0.004
EXOC2 (UniProt Q96KP1)	-0.012
FOXJ3 (UniProt Q9UPW0)	-0.031
EPRS (UniProt P07814)	0.002
GALNT2 (UniProt Q10471)	-0.004
GGA2 (UniProt Q9UJY4)	0.003

Compound: CNC(=O)c1ccc(Nc2ncc(C(F)(F)F)c(NCc3nccnc3N(C)S(C)(=O)=O)n2)cc1 [defactinib]
Experiment: as above
Outline: as §1

Target	log2 fold change
FTL (UniProt P02792)	0.15
EPHX2 (UniProt P34913)	-0.002
FLAD1 (UniProt Q8NFF5)	-0.008
ELF2 (UniProt Q15723)	-0.013
EPB41, A0A2R8Y6D0	0.098
EIF3I (UniProt Q13347)	0.002
ERCC4 (UniProt Q92889)	0.101
EIF2B4 isoform 2 (UniProt Q9UI10)	0.035
EP400 isoform 5 (UniProt Q96L91)	0.01
GCN1 (UniProt Q92616)	0.037
FBXO22 (UniProt Q8NEZ5)	0.01
GIGYF2 (UniProt Q6Y7W6)	0.017
GAMT (UniProt Q14353)	0.068
ERLIN2 (UniProt O94905)	0.002
EIF2B3 (UniProt Q9NR50)	0.008
GALK1 isoform 2 (UniProt P51570)	-0.002
ERAL1 (UniProt O75616)	0.027
EFCAB14 (UniProt O75071)	-0.007
FPGT (UniProt O14772)	0.008

Target	log2 fold change
FXR2 (UniProt P51116)	-0.117
FAU (UniProt E9PR30)	0.003
FIBP (UniProt O43427)	0.1
EIF2B5 (UniProt Q13144)	0.022
ECI2 (UniProt O75521)	-0.038
EED, A0A5F9ZI63	0.003
DST (UniProt Q03001)	-0.094
FYB1 isoform 3 (UniProt O15117)	0.033
EXTL2 (UniProt Q9UBQ6)	0.037
EXOC4 (UniProt Q96A65)	0.039
GGT7 (UniProt Q9UJ14)	0.066
DYNC1I2 isoform 5 (UniProt Q13409)	-0.011
FIG4 (UniProt Q92562)	-0.039
EXOC2 (UniProt Q96KP1)	0.046
FOXJ3 (UniProt Q9UPW0)	0.014
EPRS (UniProt P07814)	0.003
GALNT2 (UniProt Q10471)	0.008
GGA2 (UniProt Q9UJY4)	-0.029
